Laboratory results as given in the supplement of paper PMC4237247.

System: HeLa
Experiment: percent cells in G1 phase; higher = more G1 arrest
Settings: 10 µM; 20 h; hit class: G1-phase inhibitor
Method: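 HTS of 79,827 drug-like compounds at 10 uM. HeLa cells in 384-well plates were treated for 20 h, fixed, stained with Vybrant DyeCycle Green and scanned on an Acumen eX3 cytometer to give per-well cell cycle profiles (% cells in each phase). The plate Z' was 0.51. Only hits are listed: G1 hits >4 SD and S hits >5 SD from the mean.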

| SMILES | percent cells in G1 phase [%] |
| --- | --- |
| C[C@@]12C(=O)OC(=O)[C@]1(C)[C@H]1CC[C@@H]2O1 | 70.6 |
| C/C(=C\c1ccc(Cl)cc1)[N+](=O)[O-] | 69.2 |
| CC(C)(C)c1cc(C=C(C#N)C#N)cc(C(C)(C)C)c1O | 75.1 |
| C[C@@H]1O[C@@H](O[C@H]2C[C@@H](O)[C@]3(CO)[C@H]4[C@H](O)C[C@]5(C)[C@@H](C6=CC(=O)OC6)CC[C@]5(O)[C@@H]4CC[C@]3(O)C2)[C@H](O)[C@H](O)[C@H]1O | 70.1 |
| CNc1ccc2oc(C[C@H]3O[C@@]4(CC[C@H]3C)O[C@H]([C@H](C)C(=O)c3ccc[nH]3)[C@H](C)C[C@H]4C)nc2c1C(=O)O | 84.7 |
| CNC1CC2OC(C)(C1OC)n1c3ccccc3c3c4c(c5c6ccccc6n2c5c31)C(=O)NC4 (centres undefined) | 86.7 |
| C/C=C(/C)C(=O)O[C@H]1C(C)=C2[C@H]([C@@H]1OC(=O)CCCCCCC)[C@@](C)(OC(C)=O)C[C@H](OC(=O)CCC)[C@@]1(O)[C@H]2OC(=O)[C@@]1(C)O | 81.5 |
| O=[N+]([O-])c1ccc(NCCO)c2ncccc12 | 69.5 |
| C[C@@H]1C[C@@H]([C@H](O)CC2CC(=O)NC(=O)C2)C(=O)[C@@H](C)C1 [Cycloheximide] | 77 |
